Tests used:
Test in all cases: PBM binding z-score (relative to random genomic background probes); higher = stronger binding; sequences stand for … in GC…GCGATTGACAGCGTAGAATGAAGG
[1] = tested on: FXR:RXRa (NR concentration 270 nM, RXRa partner concentration 90 nM)
Method in brief: (§1)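 Each nuclear receptor dimer, without ligand, was incubated for 1 h on custom Agilent 4×180K protein-binding microarrays. Binding was detected with antibodies against each partner (one per run), and scanned fluorescence was regression-normalized. The binding z-scores are referenced to random human genomic background probes.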

[2] = tested on: LXRa:RXRa (NR concentration 270 nM, RXRa partner concentration 90 nM)
Method in brief: as §1

[3] = tested on: LXRa homodimer (NR concentration 270 nM)
Method in brief: as §1

[4] = tested on: LXRb:RXRa (NR concentration 270 nM, RXRa partner concentration 90 nM)
Method in brief: as §1

[5] = tested on: LXRb homodimer (NR concentration 270 nM)
Method in brief: as §1

[6] = tested on: PPARa:RXRa (NR concentration 270 nM, RXRa partner concentration 90 nM)
Method in brief: as §1

[7] = tested on: PPARg:RXRa (NR concentration 180 nM, RXRa partner concentration 90 nM)
Method in brief: as §1

[8] = tested on: PPARg:RXRa 270nM:90nM, anti-RXR (NR concentration 270 nM, RXRa partner concentration 90 nM)
Method in brief: as §1

[9] = tested on: PPARg:RXRa 30nM:10nM, anti-RXR (NR concentration 30 nM, RXRa partner concentration 10 nM)
Method in brief: as §1

[10] = tested on: PPARg:RXRa 90nM:30nM, anti-RXR (NR concentration 90 nM, RXRa partner concentration 30 nM)
Method in brief: as §1

[11] = tested on: PPARg:RXRa DBDmut IVT, anti-RXR (DBD mutation: RXRa K156A/R161A, NR concentration 270 nM, RXRa partner concentration 90 nM)
Method in brief: as §1

[12] = tested on: PPARg:RXRa IVT, anti-PPARg (NR concentration 270 nM, RXRa partner concentration 90 nM)
Method in brief: as §1

[13] = tested on: PPARg DBDmut:RXRa IVT, anti-PPARg (DBD mutation: PPARg1 K132A/R137A, NR concentration 270 nM, RXRa partner concentration 90 nM)
Method in brief: as §1

[14] = tested on: PPARg DBDmut IVT, anti-PPARg (DBD mutation: PPARg1 K132A/R137A, NR concentration 270 nM)
Method in brief: as §1

[15] = tested on: PPARg homodimer (NR concentration 180 nM)
Method in brief: as §1

[16] = tested on: PXR:RXRa (NR concentration 270 nM, RXRa partner concentration 90 nM)
Method in brief: as §1

[17] = tested on: PXR homodimer (NR concentration 270 nM)
Method in brief: as §1

[18] = tested on: RARa:RXR (NR concentration 270 nM, RXRa partner concentration 90 nM)
Method in brief: as §1

[19] = tested on: RARa homodimer (NR concentration 270 nM)
Method in brief: as §1

[20] = tested on: RARb:RXRa (NR concentration 270 nM, RXRa partner concentration 90 nM)
Method in brief: as §1

Sequence	PBM binding z-score [1]	PBM binding z-score [2]	PBM binding z-score [3]	PBM binding z-score [4]	PBM binding z-score [5]	PBM binding z-score [6]	PBM binding z-score [7]	PBM binding z-score [8]	PBM binding z-score [9]	PBM binding z-score [10]	PBM binding z-score [11]	PBM binding z-score [12]	PBM binding z-score [13]	PBM binding z-score [14]	PBM binding z-score [15]	PBM binding z-score [16]	PBM binding z-score [17]	PBM binding z-score [18]	PBM binding z-score [19]	PBM binding z-score [20]
CCGACTGGGGCAAAGGTTATCATACTCAGTACGA	1.81	1.66	0.176	1.87	-1.04	5.54	10.5	9.03	8.6	9.34	4.35	5.85	-0.186	0.138	2.13	2.11	-0.0954	3.14	-0.00422	2.08
TGAACGAGGTTATAAGATCAGGGAACGTTGCAAA	1.41	1.2	-0.217	1.08	-0.589	2.56	1.16	1.5	0.646	1.06	0.0481	1.09	0.721	0.611	0.735	0.661	-0.0458	1.31	-0.0844	1.18
ATATGTAGGTTACATCCGGGTCAGTCAGGCTATG	1.08	2.95	0.519	1.74	0.572	3.66	5.53	4.69	2.14	3.86	7.52	7.34	2.22	1.82	1.39	2.01	0.364	2.42	0.784	1.96
TCTAGGAGGCCAGAGGGTCACTCAAGAGGTACGG	1.5	0.891	-0.426	0.559	-1.15	2.65	1.87	3.02	2.76	2.99	1.84	1.03	-0.0331	-0.364	0.662	1.42	-0.35	2.08	-0.215	2.58
TCATTTAGGTAAACAGGTGAAAGTCCGTAAGTTA	1.47	1.13	0.719	1.04	0.705	2.37	2.24	3.73	4.42	3.99	3.9	3.97	1.38	1.49	1.97	1.01	0.929	1.52	1.74	1.08
CAAACTAGGTCACTGGAAGGTCAAAGTCCGCATG	5.47	5.41	4.68	4.88	1.36	5.88	9.17	7.25	5.53	7.22	8.42	8.89	7.66	2.9	9.82	5.36	2.12	7.1	3.34	4.9
GCGACTGAGGCATCAGCAGGTTACCATAACTTAA	-0.539	-0.504	-0.511	-0.382	-0.493	-0.272	0.31	-0.607	-0.469	-0.443	-0.328	-0.559	-1.15	-0.218	-0.486	-0.397	-0.552	0.102	-0.596	-0.298
AGAACGTGGGCACGCTGAGTTGATAGCAGAGTAG	-0.602	-0.538	-0.448	-0.8	-1.22	-0.462	0.523	-0.265	-0.225	-0.405	-0.231	-0.143	0.109	-0.419	-0.518	-0.542	-0.719	-0.528	-0.906	-0.0707
GGAACGAGGGCAAAGTTGATAGCTTCTGTCGACG	1.24	0.709	-0.752	0.608	-0.484	3.85	6.78	6.83	5.74	7.17	4.1	4.11	0.574	0.0846	0.712	0.96	0.104	1.34	-0.449	2.14
CCTACTGGGCCAAGGTCATTCATCAGTCAAAGCA	3.63	3.65	1.71	3.07	0.00532	4.07	3.93	4.44	1.62	3.51	4	4.59	-0.258	-0.0447	2.02	3.93	1.66	3.84	0.345	3.34
TCTCGGAGGACACGAAAGTTCAGAGCTCGACATC	1.03	2.18	2.89	0.952	-0.575	1.14	0.211	1.25	2.34	1.81	1.71	-0.0575	-0.141	-0.597	0.949	3.3	2.7	1.27	0.226	2.78
CCTCTGAGGACAACAGGAGGTCAGAGCTGCCAGA	1.9	2.12	1.95	1.33	-0.394	1.88	0.389	0.288	-0.556	-0.276	0.791	0.943	-0.185	-0.809	1.58	1.87	0.497	2.39	0.218	2.9
CGTCCAAGGTCAGCAGGGCAGTGAAAGCGACGTG	5.27	3.24	-0.203	2.34	-0.623	4.47	3.08	3.74	0.535	2.52	2.44	3.13	-0.138	-1.04	1.69	2.25	0.00417	3.12	0.417	5.17
CCTCGGAGGACAACAGGAGGTCACAGCTGCCAGA	2.75	3.93	3.82	2.82	-0.268	3.42	1.76	2	-0.188	1.1	0.582	1.67	-1.61	-1.12	2.8	4.2	0.604	4.69	0.924	3.35
ACTCGAAGGACAAAGGTCAGAGCTACGCCAGTGA	4.03	3.98	1.41	3.57	0.35	4.95	6.73	6.23	5.02	6.39	0.648	3.42	-0.0022	-0.263	2.57	3.58	0.743	4.28	0.861	4.7
ACTTACGGGTAAACGAGGTTATAGCACGCGTATA	0.677	2.57	0.806	1.56	0.485	2.01	0.93	0.752	0.277	0.238	0.828	1.16	-0.07	0.0677	0.611	1.65	0.138	2.32	0.806	0.846
TCGAGTAGGTTACCAATTGGGCATTCAGCTTTCT	0.0774	0.268	-0.567	0.437	-0.954	0.973	-0.0221	1.3	0.909	1.06	3.77	2.73	-0.446	-0.0338	-0.44	0.0575	-0.745	0.253	-0.895	0.606
GATACAGGGTCAGCTAAAGGCCAGAGTATGGAAA	4.35	2.74	-0.339	2.43	-0.758	4.67	4.07	3.58	0.882	2.24	1.25	2.78	0.576	-0.417	2.2	2.68	-0.205	4.25	0.412	4.26
CCTACCGGGCCAAAGGTCATTGATTCCAATGCTC	4.82	5.29	3.7	4.97	0.797	5.89	9.76	9.09	7.65	9.83	0.996	4.7	-0.596	-1.68	3.08	5.32	1.52	6.45	0.836	4.35
CAAACTAGGTCACACAGGTCAAAGTCCGTGCGTA	5.67	5.43	4.2	4.82	0.995	5.71	9.3	7.72	5.14	7.46	8.75	9.19	1.71	1.11	2.43	4.78	4.14	4.85	0.759	4.59
CGTCCAAGGTCAGAAAGGTCAGTGAATGCCGAGT	5.85	5	3.05	4.56	0.524	4.94	3.36	4.31	0.967	2.8	1.91	3.14	-0.203	-0.0818	3.94	6.06	10.7	5.92	3.03	5.34
TCTCGTAGGACACGAAAGGTCAGAGCTCGACATC	3.08	3.85	2.58	3.39	0.134	3.58	1.24	2.98	2.7	2.81	1.81	1.71	-0.191	0.17	3.44	3.94	0.393	4.37	1.1	4.02
ACTTACGGGTCAACGAGGTTATGGCACGCGTATA	7.06	5.06	0.89	4.51	0.72	5.54	5.52	5.67	2.05	3.95	3.48	4.51	1.34	0.297	3.2	5.1	2.74	5.52	0.8	4.32
GCTATTAGTTGAAGGGGCAACCGAATGATTCTCG	-0.0427	-0.304	-0.118	0.151	-0.16	0.84	0.924	2.1	0.49	1.65	0.421	-0.0967	-0.209	0.191	1.03	-0.209	-0.028	0.0521	0.778	0.759
CGAACTAGTTCATCCAGGACAGTGAATACATTGA	0.527	0.53	0.205	0.693	-0.0526	0.838	0.619	0.145	0.0881	0.329	1.33	0.831	0.796	0.456	0.323	1.64	2.98	1.06	0.65	1.53
AGTCAAAGTTCACTAGGTACCGTAAGATTCAGCT	4.67	5.23	3.18	3.05	0.945	4.23	5.85	6.01	2.8	5.22	1.61	3.48	1.07	0.221	2.63	4.09	3.98	2.9	1.09	4.74
TAACCAAGGTGAGCTGAGGTCGTTGATCCAACTC	2.66	1.63	-0.195	0.348	-0.934	1.81	0.206	0.531	-0.0525	0.137	0.67	1.99	-0.13	0.366	-0.0916	4.88	0.136	1.74	-0.541	1.81
ACAGACAGTTGATGAAGGTAACTCAGGCTATCAT	0.165	-0.156	-0.193	-0.191	0.0371	-0.00843	0.507	-0.149	-0.0201	-0.134	-0.364	-0.0113	0.732	0.538	0.771	0.245	0.258	0.287	0.632	0.225

Reference: the supplement of paper PMC6555819
